Measured values from PubChem BioAssay (NCATS).
Records with an inconclusive call do not appear. Unmarked numbers belong to inactive results. Active and inactive are the calls of the source. Calls follow the shape of the dose curve; as a rule, active = well fitted inhibition curve with a large enough effect; inconclusive = small, poorly fitted or top-dose-only effect; inactive = flat fitted curve, though single readings scatter.

Each molecule was assayed against Ubiquitin carboxyl-terminal hydrolase 1 (Homo sapiens) (UniProt O94782) (assay: Inhibitors of USP1/UAF1: Pilot qHTS (AID 504865; also: nearly all actives have a fitted effect of over 35% in size;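 as to activity change, negative = inhibition: rhodamine fluorescence freed from ubiquitin-rhodamine substrate followed over time; top concentration of the series differs between compounds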)). Conditions: purified USP1/UAF1, Ub-rhodamine cleavage fluorescence; series mostly up to 54.9 µM; activity change, negative = inhibition: at the top concentration.
Source text: Deubiquitinating enzymes (DUBs) are a class of enzymes that can cleave isopeptide bond formed between the C-terminal carboxylate of ubiquitin and a lysine side-chain amino group on the target protein. Among them, ubiquitin specific proteases (USPs) constitute the largest DUB family. Human USPs are emerging as promising targets for pharmacological intervention because of their connection to a number of human diseases, including prostate, colon and breast cancer (1, 2), pediatric acute lymphoblastic leukemia (3), and familial cylindromatosis (4). The advantage of inhibiting USPs lies in the potential specificity of therapeutic intervention that can lead to better efficacy and reduce nonspecific side effects.
In a collaboration between the University of Delaware and the NIH Chemical Genomics Center, a high-throughput screen assay was developed to screen for USP1/UAF1 inhibitors. This miniaturized assay has a fluorescent read-out and is used to screen the NIH Molecular Libraries Small Molecule Repository (MLSMR) in order to identify a small molecule that inhibits USP1.
NIH Chemical Genomics Center [NCGC]
NIH Molecular Libraries Probe Centers Network [MLPCN]
Assay Submitter (PI): Zhihao Zhuang, University of Delaware
1. Priolo, C., et al. (2006) The isopeptidase USP2a protects human prostate cancer from apoptosis. Cancer Res 66, 8625-8632
2. Popov, N., et al. (2007) The ubiquitin-specific protease USP28 is required for MYC stability. Nat Cell Biol 9, 765-774
3. De Pitta, C., et al. (2005) A leukemia-enriched cDNA microarray platform identifies new transcripts with relevance to the biology of pediatric acute lymphoblastic leukemia. Haematologica 90, 890-898
4. Kovalenko, A., et al. (2003) The tumour suppressor CYLD negatively regulates NF-kappaB signalling by deubiquitination. Nature 424, 801-805
3 microliters of reagents (buffer in columns 3 and 4 as negative control and 1nM USP1/UAF1 complex in columns 1, 2, and 5-48) are dispensed into Greiner black solid bottom 1536-well assay plates. Compounds are then transferred via Kalypsys pin tool equipped with 1536-pin array (10nl slotted pins, V&P Scientific, San Diego, CA). Following an incubation step of 15 min at room temperature, 1ul of Ub-Rho substrate (150nM final concentration) is added to initiate the reaction. The plates are immediately centrifuged at 1000 rpm for 15 seconds, and subsequently transferred to a ViewLux high-throughput CCD imager (PerkinElmer) wherein kinetic measurements of fluorescence are acquired using 480 nm excitation/540 nm emission filter set (6 reads every 60 seconds, see Table 1). All reagents are diluted in an assay buffer consisting of 50mM HEPES (pH 7.8), 0.5mM EDTA, 0.1 mg/ml BSA, 1mM TCEP, and 0.01% Tween-20.
% is scaled to controls: 0 for no effect and ±100 for the full control effect; potency is read from the fitted curve at half-maximal effect.

Sequence of Ubiquitin carboxyl-terminal hydrolase 1 (Homo sapiens) (O94782 whole entry, looked up): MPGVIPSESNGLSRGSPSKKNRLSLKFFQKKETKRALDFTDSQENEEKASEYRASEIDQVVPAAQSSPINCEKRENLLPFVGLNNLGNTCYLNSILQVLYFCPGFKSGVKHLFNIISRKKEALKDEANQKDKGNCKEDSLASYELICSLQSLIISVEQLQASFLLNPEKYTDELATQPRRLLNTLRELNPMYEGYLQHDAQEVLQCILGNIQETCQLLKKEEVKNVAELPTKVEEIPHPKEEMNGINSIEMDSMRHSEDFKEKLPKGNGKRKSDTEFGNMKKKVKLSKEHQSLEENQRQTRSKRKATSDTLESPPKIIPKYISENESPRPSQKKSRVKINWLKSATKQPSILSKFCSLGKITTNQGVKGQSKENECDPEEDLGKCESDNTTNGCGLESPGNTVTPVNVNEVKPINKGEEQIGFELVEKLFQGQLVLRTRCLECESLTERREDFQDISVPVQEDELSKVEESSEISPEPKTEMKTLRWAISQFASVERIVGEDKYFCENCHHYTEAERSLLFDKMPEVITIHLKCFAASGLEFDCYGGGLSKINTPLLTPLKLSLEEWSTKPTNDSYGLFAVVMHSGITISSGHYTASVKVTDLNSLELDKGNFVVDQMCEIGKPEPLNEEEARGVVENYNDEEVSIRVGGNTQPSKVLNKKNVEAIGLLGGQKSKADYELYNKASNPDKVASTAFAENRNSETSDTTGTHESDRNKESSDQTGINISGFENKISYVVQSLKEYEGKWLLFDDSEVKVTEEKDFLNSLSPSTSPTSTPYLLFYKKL

First: Cc1cnc(CNc2ncncc2-c2ccccc2C(F)(F)F)cn1
Second: FC(F)(F)c1ccccc1-c1cc(N2CCNCC2)ncn1
The “activity change, negative = inhibition” value of the first is higher: -2.45% [at 114 µM] for the first, -9.38% [at 114 µM] for the second.

Going from `CN(C)C(=O)c1ccc(-c2cncnc2NCCc2cnc[nH]2)cc1` to `CC(=O)NCCNc1ncncc1-c1ccc(N(C)C)cc1`, the “activity change, negative = inhibition” value falls from -5.92% to -11.5%.

Compared with `CCNc1ncc2nc(C)c(=O)n(CCC#N)c2n1`, `Cc1nc2cnc(N(C)C)nc2n(CCC#N)c1=O` is higher in “activity change, negative = inhibition” value: -9.86% for the first, -7.92% for the second.

Going from `Cc1ccccc1-c1cc(Nc2ccccc2)ncn1` to `CN(C)C(=O)c1ccc(-c2cc(Nc3ccccc3)ncn2)cc1`, the “activity change, negative = inhibition” value rises from -20% to -15.7%.

Going from `O=c1c(-c2ccc(F)c(F)c2)nc2cncnc2n1C1CC1` to `O=c1c(-c2ccc(F)cc2)nc2cnc(Oc3cccc(Cl)c3)nc2n1C1CC1`, the “activity change, negative = inhibition” value rises from -9.16% to -6.48%.

Going from `CN(C)c1ncc2nc(-c3cccs3)c(=O)n(C[C@H]3CCCO3)c2n1` to `COc1ccc(-c2nc3cnc(Nc4ccccc4)nc3n(C[C@H]3CCCO3)c2=O)cc1`, the “activity change, negative = inhibition” value rises from -22.9% to -19.6%.

Going from `CN1CCN(c2ncncc2-c2ccccc2C(F)(F)F)CC1` to `CN1CCN(c2ncnc3ccc(-c4ccccc4Cl)cc23)CC1`, the “activity change, negative = inhibition” value falls from -9.94% to -11.3%.

Compared with `COc1ncc2nc(C)c(=O)n(C3CC3)c2n1`, `Cc1nc2cnc(OCc3ccccc3)nc2n(C)c1=O` is higher in “activity change, negative = inhibition” value: -8.36% for the first, -6.22% for the second.

First: COc1ccc(CNc2cc(-c3ccoc3)ncn2)c(OC)c1
Second: COc1cccc(-c2cc(N(C)Cc3ccco3)ncn2)c1
The “activity change, negative = inhibition” value of the first is lower: -17.5% for the first, -13.5% for the second.

Compared with `O=c1c(-c2cc(F)cc(F)c2)nc2cncnc2n1-c1ccccc1`, `COc1ncc2nc(-c3cc(F)cc(F)c3)c(=O)n(C)c2n1` is higher in “activity change, negative = inhibition” value: -8.84% for the first, -5.33% for the second.

First: COc1cccc(Nc2ncc3nc(C)c(=O)n(CCc4ccccc4)c3n2)c1
Second: Cc1nc2cnc(Nc3ccccc3)nc2n(Cc2ccc(F)cc2)c1=O
The “activity change, negative = inhibition” value of the first is higher: -8.07% for the first, -22.2% for the second.

Going from `c1cncc(CNc2ncncc2-c2cccnc2)c1` to `c1ccc(CNc2cc(-c3cccnc3)ncn2)cc1`, the “activity change, negative = inhibition” value falls from -6.94% to -11.1%.

Compared with `COCCn1c(=O)c(-c2ccc(F)cc2)nc2cnc(OC)nc21`, `COCCn1c(=O)c(-c2cccc(C#N)c2)nc2cnc(N(C)C)nc21` is higher in “activity change, negative = inhibition” value: -9.31% for the first, -7.13% for the second.

First: COCCNc1nc(-c2ccccc2OC)nc2ccccc12
Second: Cc1ccccc1-c1cncnc1NCc1ccccc1
The “activity change, negative = inhibition” value of the first is higher: -3.78% for the first, -13.6% for the second.

Compared with `Cc1nc2cnc(N3CCOCC3)nc2n(C)c1=O`, `O=c1cnc2cnc(N3CCOCC3)nc2n1C1CC1` is higher in “activity change, negative = inhibition” value: -9% for the first, -8.02% for the second.

Going from `c1csc(CNc2ccnc(-c3ccoc3)n2)c1` to `CN1CCN(c2ncc3nc(-c4ccccc4)c(=O)n(CCc4ccccc4)c3n2)CC1`, the “activity change, negative = inhibition” value rises from -19.4% to -12.9%.

First: Fc1ccc(Nc2ncncc2-c2ccccc2C(F)(F)F)cc1
Second: N#CCCn1c(=O)c(-c2ccc(Cl)cc2)nc2cnc(Oc3ccccc3)nc21
The “activity change, negative = inhibition” value of the first is higher: -9.12% for the first, -9.15% for the second.

Going from `COc1cccc(Cn2c(=O)cnc3cncnc32)c1` to `COc1ccc(Oc2ncc3ncc(=O)n(C)c3n2)cc1`, the “activity change, negative = inhibition” value rises from -8.29% to -3.68%.

Compared with `CN1CCN(c2ncc3ncc(=O)n(CCC#N)c3n2)CC1`, `O=c1c(-c2cc(F)cc(F)c2)nc2cnc(N3CCNCC3)nc2n1C1CC1` is higher in “activity change, negative = inhibition” value: -10.3% for the first, -9.38% for the second.

With `COc1ccccc1CNc1nc(-c2c(C)noc2C)nc2ccccc12` the Potency was 28.2 µM (active).
In the case of `CN(C)c1nc(-c2ccoc2)nc2ccccc12`, the Potency was 56.2 µM (active).
